The list is not random: actives were taken first. Their share in the collection is about 0.41%.
GAA spleen mod: qHTS Assay for Inhibitors and Activators of Human alpha-Glucosidase From Spleen Homogenate; Lysosomal alpha-glucosidase (Homo sapiens), P10253; human spleen homogenate, 4-MU-alpha-glucoside fluorescence; Potency, µM (series often up to 79.9 µM), inactives show top-dose activity change, negative = inhibition, hits mostly inhibitors; 240,000 tested, 0.006% active; AID 2112, 2009;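 also: potency is read from the fitted curve at half-maximal effect; 0% = enzyme with vehicle and -100% = no enzyme basal signal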
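Compounds were titrated against alpha-glucosidase in spleen homogenate at pH 5.0, with 1 mM 4-methylumbelliferyl substrate for 40 min at 37 C. Reactions were quenched with pH 10 NaOH/glycine and fluorescence measured.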
GLA spleen mod: qHTS Assay for Inhibitors and Activators of Human alpha-Galactosidase From Spleen Homogenate; human spleen homogenate, 4MU-alpha-Gal fluorescence, 40 min; 240,000 tested, 0.008% active; AID 2107, 2009; Alpha-galactosidase A (Homo sapiens), P06280; Potency, µM (top dose mostly 80 µM), for inactives: at the top dose activity change, negative = inhibition, actives largely listed as inhibitors;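 also: potency is read from the fitted curve at half-maximal effect; 0% = enzyme with vehicle and -100% = no enzyme basal signal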
Target sequence (P06280 32-429 limits assumed): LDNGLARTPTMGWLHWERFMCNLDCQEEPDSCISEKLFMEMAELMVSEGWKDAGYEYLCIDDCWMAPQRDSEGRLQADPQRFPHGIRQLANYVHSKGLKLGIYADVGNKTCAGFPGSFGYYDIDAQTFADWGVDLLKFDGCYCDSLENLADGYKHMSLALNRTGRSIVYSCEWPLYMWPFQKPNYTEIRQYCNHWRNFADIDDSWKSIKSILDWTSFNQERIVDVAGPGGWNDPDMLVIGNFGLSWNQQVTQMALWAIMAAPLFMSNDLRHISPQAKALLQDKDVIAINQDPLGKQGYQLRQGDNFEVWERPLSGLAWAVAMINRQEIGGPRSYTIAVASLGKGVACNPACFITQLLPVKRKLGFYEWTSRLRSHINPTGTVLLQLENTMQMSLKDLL
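Spleen homogenate 1 ug + cpd (titration) + 4-MU-alpha-D-galactopyranoside 1 mM; 37C 40 min; 50 mM citrate/phosphate pH 5.0, 0.01% Tween-20; stop pH 10; fluorescence 365/440; AC50 via Hill.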
GLA inh pH 4.5: qHTS Assay for Inhibitors of Human alpha-Galactosidase at pH 4.5; purified enzyme, 4-MU-alpha-Gal fluorescence, pH 4.5; activity change, negative = inhibition, % at 105 µM; 230,000 tested, under 10 active;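 also: 0% = full activity with enzyme and -100% = basal without enzyme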
GAA inhib: qHTS Assay for Inhibitors of Human alpha-Glucosidase as a Potential Chaperone Treatment of Pompe Disease | Lysosomal alpha-glucosidase (Homo sapiens), P10253 | purified human GAA, 4-MU-alpha-glucoside fluorescence | 200,000 tested, 0.005% active | AID 1466, 2008 | Potency, µM (series often up to 76.9 µM), without a hit: at the top dose activity change, negative = inhibition, hits mostly inhibitors;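 also: potency is read from the fitted curve at half-maximal effect; plate controls were uninhibited enzyme wells for no effect and no-enzyme background for full effect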
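Fluorescence at Ex 365/Em 440 nm from 4-methylumbelliferone reported enzyme activity after 20 min at room temperature. Reactions used 4 nM enzyme and 400 uM substrate at pH 5.0; curves fitted with the Hill equation.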
N370S GC: qHTS Assay for Inhibitors and Activators of N370S glucocerebrosidase as a Potential Chaperone Treatment of Gaucher Disease | Lysosomal acid glucosylceramidase (Homo sapiens), P04062 | Potency, µM (series often up to 59.4 µM), without a hit: top-dose activity change, negative = inhibition, most hits filed as inhibitors | N370S GC spleen homogenate, 4MU-glucoside fluorescence | 330,000 tested, 0.092% active;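 also: potency is read from the fitted curve at half-maximal effect; 0% = full enzyme activity and -100% = no enzyme basal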
GAA glycogen: qHTS Assay for Inhibitors and Activators of Human alpha-Glucosidase Cleavage of Glycogen; 300,000 tested, 0.38% active; recombinant GAA, glycogen substrate, Amplex Red glucose oxidase fluorescence; Potency, µM (highest dose often 76.4 µM), for the others: at the top dose activity change, negative = inhibition, hits mostly inhibitors; Lysosomal alpha-glucosidase (Homo sapiens), P10253; AID 2100, 2009;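 also: potency is read from the fitted curve at half-maximal effect; 0% = full enzyme reaction and -100% = no-enzyme basal signal; the screen sought inhibitors and activators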
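Recombinant human enzyme (4 nM); glycogen substrate; 37 C, 40 min, pH 5.0. Readout: coupled glucose oxidase/Amplex Red fluorescence.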
An asterisk follows results filed as active; ? = inconclusive; / = not tested or not shown; ! = a repeat was not active; [ ] = remark or other dose. Calls follow the shape of the dose curve; as a rule, active = well fitted curve in the direction sought with a large enough effect; inconclusive = small, poorly fitted or top-dose-only effect, or another doubt; inactive = no such curve, though single readings can be large; an effect the other way counts as inactive or inconclusive.

SMILES	GAA spleen mod	GLA spleen mod	GLA inh pH 4.5	GAA inhib	N370S GC	GAA glycogen
CC1(C)C([N+](=O)[O-])C(c2ccc(O)cc2)NC(c2ccc(O)cc2)C1[N+](=O)[O-] (stereo unspecified)	0%	-9%	0	-2%	8.9µM*	4%
C1CCCNCC1	2%	-2%	/	/	9%	/
c1ccc(-c2ccc(N3CC4(CCNCC4)C3)cc2)cc1	-12%	1%	/	/	?	/
COc1ccc(C(O)(C(=O)NNc2ccc(C)cc2)c2cccs2)cc1 (stereo unspecified)	1%	-1%	1	-2%	9%	20µM*
COc1cccc(CNc2ccc3[nH]c(=O)[nH]c3c2)c1OCc1ccccc1F	/	/	/	/	9%	28µM*
O=C(/C=C/c1ccc(O)cc1)c1ccc(O)cc1O	2%	5%	-5	-10%	1.8µM*!	3%
CCCN1CCCc2cc(CN(CCCN3CCOCC3)C(=O)Nc3ccc(OCC)cc3)ccc21	0%	-6%	-7	?	?	3.5µM*
Cc1noc(C)c1C(=O)NNc1ccc(C(C)C)cc1	12%	14%	8	-5%	9%	40µM*
N#CC(C#N)=C1C=C2C=C(N3CCCCC3)CCC2CC1 (stereo unspecified)	-4%	-2%	-4	-1%	10%	-6%
CC(C)OC(=O)c1cn(Cc2c(F)cccc2F)c2sc(-c3ccc(NC(=O)C(C)C)cc3)c(CN(C)Cc3ccccc3)c2c1=O	2%	6%	/	/	-8%	/
CCCCCCCCCCCCCCCCn1cc[n+](Cc2ccccc2)c1C	-5%	12%	/	/	-5%	/
COc1ccccc1N(O)C1CC(=O)N(c2ccc(Br)cc2)C1=O (stereo unspecified)	0%	2%	-1	-1%	5%	8.9µM*
O=C(/C=C/c1ccc(/C=C/C(=O)Nc2ccc(C3=NCCN3)cc2)cc1)Nc1ccc(C2=NCCN2)cc1	-9%	9%	/	/	-6%	/
CCN(CC)c1cccc(OC2=NS(=O)(=O)c3ccccc32)c1	-4%	-3%	-49	-5%	-11%	28µM*
O=C(CSc1ncc(C(F)(F)F)cc1Cl)N1CCN(S(=O)(=O)c2ccc(Cl)cc2)CC1	-10%	11%	-1	?	6%	-6%
O=C1/C(=C\c2ccc(O)c(O)c2)N=C2CCCCCN12	-7%	-7%	-15	/	-14%	7.1µM*
Cc1cc(C)c(S(=O)(=O)/N=C2\C=CC(=O)C(Cl)=C2)c(C)c1	-2%	-3%	0	?	-1%	12µM*
CCCCn1cc[n+](C)c1	-7%	2%	/	/	2%	/
Fc1ccccc1NC(=S)NNc1ncc(C(F)(F)F)cc1Cl	-1%	1%	2	-10%	-2%	28µM*
CC(=O)c1ccc(N2CCOCC2)cc1O	2%	-3%	/	/	0%	/
c1csc(CNc2nc(-c3cccs3)nc3ccccc23)c1	-9%	-17%	-3	?	18µM*	-22%
COc1ccc(-c2nc(C#N)c(NCC3CCCO3)o2)cc1 (stereo unspecified)	-16%	-18%	1	-8%	0%	28µM*
CCn1c2ccccc2c2cc(CN3CCN(Cc4ccccc4C)CC3)ccc21	/	/	/	/	/	-11%[76.3 µM]
Cc1ccc(/C=N/c2sc3c(c2C#N)CCC3)s1	-3%	0%	-1	6%	6%	28µM*
c1ccc(-c2ccc(OCCN3CCCC3)cc2)cc1	-2%	4%	/	/	-1%	/
SMILES	GAA spleen mod	GLA spleen mod	GLA inh pH 4.5	GAA inhib	N370S GC	GAA glycogen
Cc1c(N/C=C(\Cl)C(=O)C(F)(F)F)c(=O)n(-c2ccccc2)n1C	1%	3%	-2	-6%	-15%	32µM*
ICCc1ccccc1	10%	2%	/	/	19%	/
Clc1ccc(-c2nc3ncccn3c2Nc2ccc3c(c2)OCCO3)cc1	2%	-18%	5	-3%	8%	?
Nc1nc(-c2ccccc2)c(N=Nc2ccc(Cl)cc2)s1	2%	2%	-9	-2%	2.5µM*	-4%
N#Cc1ccc(N2CCN(S(=O)(=O)c3ccc4c(c3)CC(=O)N4)CC2)cc1	/	/	/	/	/	6.5µM*
CC(=O)N1CCN(c2ccc(NCc3cccs3)cc2)CC1	0%	6%	4	-9%	?	40µM*
CCOc1ccc(NC(=S)NNC(=O)c2ccc(Br)cc2)cc1	1%	-1%	3	-5%	-12%	40µM*
CCN1C(=O)c2ccccc2Sc2ccc(C(=O)NCCCN3CCOCC3)cc21	0%	7%	8[21.1 µM]	1%	-9%	-11%
FC(F)(F)c1ccccc1Cl	7%	2%	/	/	-3%	/
CC(=O)OCOC(=O)CN(CC(=O)OCOC(C)=O)c1ccccc1OCCOc1ccccc1N(CC(=O)OCOC(C)=O)CC(=O)OCOC(C)=O	-1%	13%	/	/	7%	/
O=c1ccc2ccccc2[nH]1	4%	11%	/	/	-12%	/

Screening results: PubChem, National Center for Advancing Translational Sciences (NCATS)
